Drawing on PubChem BioAssay AID463173 (ICCB-Longwood Screening Facility, Harvard Medical School, 2010), this text covers survival for 91 compounds.

Among all 52,000 compounds or so, about 4,300 (8.3%) were called active. No stated cut-off is given here; in the data, active means survival mostly below about 52% (no sharp cut-off); inactive means mostly above about 56%. This excerpt belongs to a sample that is enriched for actives.

The test system of the test is DeltatarO mutant. Briefly: S. aureus survival, RN4220 and DeltatarO strains – OD600, teichoic acid synthesis inhibitors, primary screen (AID 463173). Conditions: S. aureus RN4220 wild type/DeltatarO growth, OD600, 18 h, stronger effect = lower value, screened at 18.75 µg/mL (by protocol).
Take `COc1cc(NC(=O)CSc2nc3nc(C)c(Cc4ccccc4)c(C)n3n2)cc(OC)c1`: the survival was 112% (inactive). For `COc1cc(OC)c(N(C)C(=O)c2cc3c(s2)-c2ccccc2OC3)cc1Cl`, the survival was 60% (inactive).

With `COc1cccc(NC(=O)CCc2nc3c(C)nn(-c4ccc(C)cc4)c3n(C)c2=O)c1`, the survival was 81% (inactive). With `CCOc1ccc(C(c2c(O)cc(C)n(CCOC)c2=O)N2CCC(C)CC2)cc1` (stereo unspecified) the figure was 73% (inactive).

Consider `CCOC(=O)CSc1nc2sc3c(c2c(=O)n1Cc1ccccc1)CC(C)CC3` (stereo unspecified), for which the survival is 64% (inactive). The value for `Cc1nn(C)c2c1c(-c1ccccc1)cc(=O)n2Cc1c(F)cccc1Cl` was -5% (active). The value for `CCCCC(=O)Nc1cc(-c2cn3cccnc3n2)ccc1C` was 102% (inactive); that for `CCOCCCNC(=O)C(c1ccc(OC)cc1)N(Cc1cccs1)C(=O)c1ccc(NC(C)=O)cc1` (stereo unspecified) was 53% (inactive).

Turning to `Fc1ccc(C2=CC(c3ccc(F)cc3)n3c(nc4ccccc43)N2)cc1` (stereo unspecified), the survival was 87% (inactive). With `COc1ccc(CNC(=O)c2cnn(-c3ccccc3)c2-n2cccc2)cc1OC` the figure was 113% (inactive); with `COc1ccc(CCNC(=O)CSCc2nc(-c3cccc(C)c3)oc2C)cc1OC`, 66% (inactive); with `COc1cccc(CN2C(=O)C3(SCC(=O)N3c3ccc(C(C)C)cc3)c3ccccc32)c1` (stereo unspecified), 55% (inactive).

Take `Cc1ccc(C)c(N2CCN(CCCNC(=O)c3cnn(-c4cccc(Cl)c4)c3C3CCN(C(=O)OC(C)(C)C)CC3)CC2)c1`: the survival was 52% (active). Turning to `Cc1ccc(Nc2c(-c3ccc(N4CCOCC4)cc3)nc3c(C)cccn23)cc1`, the survival was 56% (inactive).

For `CCC(C)(C)NC(=O)Cn1c(-c2ccc(C)cc2)noc1=O`, the survival is 86% (inactive). Consider `CCOC(=O)c1cnn(-c2ccc(C(=O)Nc3ccc(OC(F)(F)F)cc3)cc2)c1N`, for which the survival is 124% (inactive). With `Cc1ccc(C)c(N2CCN(CCCNC(=O)Nc3ccc(Cl)cc3)CC2)c1` the figure was -5% (active).

For `Cc1cccc(NC(=O)CSc2ccc(-c3sc(-c4ccccc4)nc3C)nn2)c1C`, the survival was 33% (inactive). As to `CCOC(=O)c1ccc(NC(=O)Cc2coc3cc(C)cc(C)c23)cc1`, the survival is 60% (inactive). Turning to `O=C(CSc1nnc(-c2cccs2)o1)N1c2ccccc2CCc2ccccc21`, the survival was 70% (inactive). Regarding `Cc1ccc(NC(=O)Nc2cn(C)c(=O)c3ccccc23)c(Cl)c1`, the survival was 89% (inactive).

Turning to `Cc1c(CCNC(=O)c2ccc(C(C)(C)C)cc2)sc2nc(-c3ccc(F)cc3)nn12`, the survival is 82% (inactive). Regarding `Cc1ccc2oc(-c3cc(NC(=O)/C=C/c4ccco4)ccc3Cl)nc2c1`, the survival was 40% (active). The value for `Cn1c(Oc2cccc(Cl)c2)nc2c1c(=O)n(Cc1ccccc1Cl)c(=O)n2C` was 66% (inactive). The value for `CC(C)COc1ccc(C(=O)Nc2scc(-c3ccc(Br)cc3)c2C(=O)OC(C)C)cc1` was 53% (inactive); that for `CCS(=O)(=O)N1CCc2cc(C(=O)NCc3ccccc3OC)ccc21` was 40% (active); that for `O=C(COc1ccccc1Cl)Nc1nc(-c2ccc(F)cc2)ns1` was 55% (inactive). In the case of `CCCSc1ncc(Cl)c(C(=O)Nc2ccc(CC)cc2)n1`, the survival is 42% (active). With `CCOC(=O)c1ccc(NC(=O)CSc2nc3ccccc3c(=O)n2CCNC(C)=O)cc1` the figure was 91% (inactive); with `COc1cccc(CN(Cc2ccco2)C(c2ccc(OC)c(OC)c2)c2nnnn2Cc2ccccc2)c1` (stereo unspecified), 67% (inactive). The value for `COC(=O)C1=C(c2ccccc2)c2ccccc2S(=O)(=O)N1CC(=O)Nc1ccc(F)c(F)c1` was 40% (inactive). Regarding `COc1cccc(CNC(=O)C2CCC(CNS(=O)(=O)c3ccc(Br)s3)CC2)c1` (stereo unspecified), the survival was 71% (inactive).

For the compound `Cc1nn(CCCC(=O)NCc2ccccc2)c(=O)c2cc3sccc3n12`, the survival is 76% (inactive). Take `COc1ccc(-c2coc3c2c(C)cc2oc(=O)c(CC(=O)O)c(C)c23)cc1`: the survival is 42% (active). Take `Cc1cc(=O)[nH]c2nnc(SCc3ccc(C(F)(F)F)cc3)n12`: the survival is 74% (inactive). The value for `CCOc1ccc(-c2nonc2NC(=O)c2ccco2)cc1` was 79% (inactive). As for `CCOC(=O)c1cc2sccc2n1CC(=O)NC1CCC(C)CC1` (stereo unspecified), the survival was 95% (inactive).

As to `COc1ccc(CNC(=O)c2cnc(N3CCCC3)nc2C)cc1`, the survival was 71% (inactive).

`COc1ccc(OCCn2cc(C(=O)c3ccco3)c3ccccc32)cc1`: the survival is 56% (inactive).

As for `CCN(CC)C(=O)C1=CC(c2ccc3c(c2)OCO3)=NS(=O)(=O)N1C`, the survival is 86% (inactive). The value for `O=C(Nc1ccccc1Cl)[C@H](CSCc1ccccc1)N1Cc2ccccc2C1=O` was 58% (inactive). As to `CCSc1nnc(NC(=O)c2cc(=O)c3cc(C)c(C)cc3o2)s1`, the survival was 44% (active). The value for `Cc1ccc(/C=C(\C#N)c2nc3ccccc3c(=O)[nH]2)cc1` was 93% (inactive); that for `Cc1ccc(C(=O)N2CCC(C(=O)O)CC2)cc1` was 90% (inactive); that for `O=C(CSC1=NCCN1)C1COc2ccccc2O1` (stereo unspecified) was 88% (inactive). `COc1ccc(NC(=O)CSc2nc3ccccc3n2Cc2cccc(OC)c2)cc1`: the survival was 134% (inactive). With `COc1ccc(Nc2nc(N)nc(CSc3nc4cc(OC)ccc4s3)n2)cc1`, the survival was 41% (active). On to `COC(=O)c1[nH]c2ccc(F)cc2c1N`, for which the survival is 98% (inactive). With `COc1ccc2cc3cc(C(=O)NCc4ccc(C)cc4)oc3nc2c1` the figure was 83% (inactive); with `Cc1cccc(CNC(=O)c2cnc3c(-c4cccc(C)c4)c(C)nn3c2C)c1`, 17% (active); with `OCCNc1nc2ccccc2n1CCOc1ccccc1`, 68% (inactive). The value for `CCC(C(=O)Nc1ccccc1)n1nc(-c2cc(C)ccc2C)ccc1=O` (stereo unspecified) was 37% (active); that for `Cc1ccc(Nc2c(-c3ccc(N4CCOCC4)cc3)nc3ncccn23)c(C)c1` was 80% (inactive).

As for `CCOc1ccc(S(=O)(=O)NC(=O)N(CC)Cc2cc3ccccc3o2)cc1`, the survival was 76% (inactive).

`Cc1ccc(C(=O)N2CCCn3c2nc2ccccc23)cc1`: the survival is 70% (inactive).

As to `C/C(=N\NC(=O)CNc1ccccc1)c1ccccc1`, the survival was 85% (inactive). With `Cc1nn(-c2ccccc2)c2sc(C(=O)Nc3cccc(Cl)c3)cc12` the figure was 2% (active).

`O=C(CSc1nc2cc3ccccc3cc2[nH]1)Nc1cccc(C(F)(F)F)c1`: the survival is 74% (inactive). The value for `COc1cccc(C(=O)Nc2cccc(C(=O)OCc3cc(=O)n4c(C)csc4n3)c2)c1` was 128% (inactive); that for `CCOc1ccccc1N1CC(c2nc3ccccc3n2CCOc2ccc(C(C)(C)C)cc2)CC1=O` (stereo unspecified) was 62% (inactive). The value for `CCCCOC(=O)c1cccc(NC(=O)/C=C/c2ccccc2Cl)c1` was 14% (active); that for `Cc1cccc(-n2c(=O)c3c(c4cc(C)ccc4n3C)n(CC(=O)Nc3ccc(C)cc3C)c2=O)c1` was 69% (inactive). With `COCC(=O)NCc1ccc2c(c1)OCO2` the figure was 104% (inactive); with `COc1ccccc1CNC(=O)CSc1ncc2c(n1)-c1ccc(Cl)cc1N(Cc1ccccc1)S2(=O)=O`, 32% (active); with `CCCCN1CC(c2nc3ccccc3n2CCCCOc2c(C)cccc2C)CC1=O` (stereo unspecified), 46% (active). For `COc1ccc(C2C3C(=O)N(c4ccccc4)C(=O)C3ON2c2ccccc2)cc1` (stereo unspecified), the survival is 106% (inactive). Regarding `Cc1ccccc1NC(=S)N1CCC(NC(=O)C(C)(C)C)CC1`, the survival was 92% (inactive). The value for `O=C(Nc1cccs1)Nc1ccc(F)cc1F` was 83% (inactive); that for `CCn1c(SCc2ccccc2F)nc(=O)c2c(C(=O)OC)cc(C3CC3)nc21` was 52% (active). As to `CCOc1cc(CNc2ccc(O)cc2)ccc1OCc1ccc(Cl)cc1`, the survival was 53% (inactive). With `COC(=O)Cn1c(SCCOc2ccccc2Cl)nc2ccccc21`, the survival is 42% (active). With `CCOc1ccc(/C=C/C(=O)Nc2sc3c(c2C(=O)OC)CCCC3)cc1` the figure was 110% (inactive). `Cc1cc(Nc2ccccc2C)n2nc(Cc3ccc(Cl)cc3)nc2n1`: the survival was 64% (inactive).

In the case of `N#C/C(=C/c1ccc(-c2ccc(S(N)(=O)=O)cc2)o1)C(=O)Nc1cc(Cl)ccc1Cl`, the survival was 46% (inactive). The value for `O=C(NCCOCCn1c(=O)oc2ccccc21)Nc1cccc(Cl)c1` was 75% (inactive). The value for `COCCN(Cc1ccco1)C(=O)c1cc2c(=O)[nH]c3ccc(C)cc3c2s1` was 53% (inactive); that for `Cc1c(C(=O)OCCOc2ccccc2)[nH]c2c1C(=O)CC(c1ccccc1Cl)C2` (stereo unspecified) was 80% (inactive); that for `CCc1ccc2c(c1)NC(c1cccnc1)=NC(c1ccc(C(C)(C)C)cc1)=N2` was 63% (inactive). Take `Cc1cc(C)n(-c2nc3ccccc3nc2Nc2cccc(C(=O)NCCc3ccccc3)c2)n1`: the survival is 93% (inactive). The value for `COc1cccc(C(=O)Nc2nc(-c3nnn(-c4cccc(Cl)c4C)c3C)ns2)c1` was -5% (active); that for `COc1cc(C(c2nnnn2C2CCCCC2)N2CCc3ccccc3C2)ccc1O` (stereo unspecified) was 62% (inactive). With `O=C(CSc1cn(CCNC(=O)c2ccccc2F)c2ccccc12)Nc1ccccc1F` the figure was 80% (inactive); with `COc1ccc(C(=O)c2sc(Nc3cc(Cl)ccc3C)nc2N)cc1OC`, 131% (inactive).

`CCc1ccc(NC(=O)c2ccc(NS(=O)(=O)c3c(C)noc3C)cc2)cc1`: the survival was 48% (inactive). The value for `O=c1c2sc3ccccc3c2n(Cc2cccc(C(F)(F)F)c2)c(=O)n1Cc1ccc(F)cc1` was 114% (inactive); that for `COc1ccc(CCNC(=O)CN2C(=O)COc3ccccc32)cc1OC` was 126% (inactive). With `COc1ccc(OCc2nc3ccccc3n2Cc2ccccc2Cl)cc1` the figure was 39% (active). Regarding `CCN(CCCNC(=O)c1cc2c(Cl)nc3ccccc3c2s1)Cc1ccccc1`, the survival is 94% (inactive).

In the case of `CCOc1ccc(N2CC(c3nc4ccccc4n3Cc3ccccc3F)CC2=O)cc1` (stereo unspecified), the survival is 103% (inactive). On to `CCCCN(CC)CCCNC(=O)c1cc2c(=O)[nH]c3ccccc3c2s1`, for which the survival was 151% (inactive). The value for `COc1ccc(C2=Nn3c(nc4sc(C(=O)Nc5cccc(C)c5)c(C)c4c3=O)SC2)cc1` was 105% (inactive).
